ChEMBL document CHEMBL4513146, “CO-ADD screening of Karazin Kharkiv National University (Ukraine) compounds”
Measured potencies and affinities stand elsewhere.

What was measured:
[1] = tested on: Klebsiella pneumoniae; conditions: Concentration 32 ug.mL-1;; ASSAY_TEST Inhibition of Bacterial Growth; detection method Absorption (OD600); MEDIA CAMHB; plate type 384well; NBS; CORNING #3640; time 18 hr
[2] = tested on: Candida albicans; conditions: Concentration 32 ug.mL-1; ASSAY_TEST Inhibition of Fungal Growth; detection method Absorption (OD530)
[3] = tested on: Cryptococcus neoformans; conditions: Concentration 32 ug.mL-1; ASSAY_TEST Inhibition of Fungal Growth; detection method Resazurin; Absorption (OD600-OD570); plate type 384well; NBS; CORNING #3640

SMILES	Inhibition [1]	Inhibition [2]	Inhibition [3]
CC(C)c1nnc2c(=O)n(CC(=O)Nc3ccc4c(c3)OCO4)c3ccccc3n12	6.48%	6.2%	-25.4%
O=C(Cn1nc2ccc(-c3ccccc3)nn2c1=O)Nc1ccc(Cl)c(C(F)(F)F)c1	4.19%	14.71%	-8.29%
Cc1ccc(NC(=O)CSc2nnc3c4cc(-c5ccccc5)nn4ccn23)c(C)c1	-1.1%	4.18%	-18.24%
COc1ccccc1NC(=O)Cn1nc2c(SCc3ccc(Cl)cc3)nccn2c1=O	9.59%	1.74%	-17.01%
COc1ccc(NC(=O)Cn2nc3c(Oc4cccc(OC)c4)nccn3c2=O)cc1	3.68%	3.75%	-7.1%
Cc1cccc(N(Cc2ccc(F)cc2)S(=O)(=O)c2cccn3c(C)nnc23)c1	7.81%	3.26%	-8.62%
CC(C)Cn1c(=O)c2ccc(C(=O)NC3CCCCC3)cc2n2c(=O)n(CC#N)nc12	10.69%	-0.09%	-19.28%
O=C(Cn1nc2ccc(Sc3ccccc3)nn2c1=O)Nc1ccc(F)c(Cl)c1	8.09%	1.47%	-7.06%
O=c1c2nnc(-c3cccc([N+](=O)[O-])c3)n2ccn1-c1ccc(F)cc1	11.79%	5.6%	-10.38%
COc1cccc(-n2ccn3c(SCC(=O)Nc4ccccc4F)nnc3c2=O)c1	7.91%	2.83%	-12.13%
Cc1ccc(NC(=O)Cn2nc3ccc(SCc4ccc(Cl)cc4)nn3c2=O)cc1	-9.13%	7.44%	-7.75%
COc1ccc(-c2cc3c4nnc(SCC(=O)Nc5cc(Cl)ccc5C)n4ccn3n2)cc1	0.68%	28.62%	-34.55%
COc1cc(NC(=O)Cn2nc3n(CCc4ccccc4)c(=O)c4ccccc4n3c2=O)cc(OC)c1	10.27%	12%	-22.83%
COc1ccc(Cl)cc1NC(=O)Cn1nc2c3cc(-c4ccc(C)cc4)nn3ccn2c1=O	5.55%	14.91%	-9.24%
Cc1ccc(-c2noc(Cn3nc4ccc(-c5ccccc5)nn4c3=O)n2)cc1	1.24%	8.52%	-15.81%
COc1cc(NC(=O)Cn2nc3ccc(-c4ccc(Cl)cc4)nn3c2=O)cc(OC)c1	6.35%	1.47%	-13.03%

SMILES	Inhibition [1]	Inhibition [2]	Inhibition [3]
COc1cc(OC)c(NC(=O)Cn2nc3c4c5c(sc4ncn3c2=O)CC(C)CC5)cc1Cl (stereo unspecified)	11.66%	3.55%	-23.25%
CN(Cc1ccccc1)C(=O)CSc1nnc2c3cc(-c4ccccc4)nn3ccn12	-0.25%	2.03%	-6.97%
COc1cccc(-n2ccn3c(SCc4ccccc4C)nnc3c2=O)c1	8.9%	2.6%	-11.74%
COC(=O)c1ccc(NC(=O)Cn2nc3ccc(C(=O)NCc4ccccc4)cn3c2=O)cc1	7.68%	0.61%	-23.41%
COc1cccc(Oc2nccn3c(=O)n(CC(=O)Nc4ccc(OC)c(Cl)c4)nc23)c1	9.28%	1.52%	-8.33%
CC(C)c1nnc2c(=O)n(CC(=O)Nc3cccc(C#N)c3)c3ccccc3n12	14.72%	2.88%	-33.67%
Cc1cccc(C)c1NC(=O)CSc1nc2ccccc2n2c(C)nnc12	9.22%	0.67%	-4.49%
COc1ccc(NC(=O)c2ccc3nn(CC(=O)Nc4ccc5c(c4)OCCO5)c(=O)n3c2)cc1	2.24%	1.62%	-23.54%
Cc1oc(-c2cccc(Cl)c2)nc1CSc1nc2ccccc2n2c(C)nnc12	5.28%	6.15%	-6.37%
CCc1ccc(Cn2c(=O)c3sccc3n3c(=O)n(Cc4c(F)cccc4Cl)nc23)cc1	5.71%	1.83%	-25.59%
COc1cc(NC(=O)C(C)Sc2nnc3c(=O)n(-c4ccccc4OC)ccn23)cc(OC)c1 (stereo unspecified)	11.13%	1.4%	-7.6%
Cc1ccccc1Nc1cc(C)n2c(=O)n(CCOc3ccc(F)cc3)nc2n1	9.7%	-1.22%	-5.27%
CSc1cccc(NC(=O)Cn2nc3c(Oc4ccccc4C)nccn3c2=O)c1	7.38%	-0.96%	-9.56%
CCOc1ccccc1NC(=O)Cn1nc2c(Oc3ccccc3)nccn2c1=O	5.91%	2.77%	-10.21%
Cc1ccc(Sc2nccn3c(=O)n(CC(=O)Nc4cccc(Cl)c4)nc23)c(C)c1	8.68%	4.74%	-21.78%
COc1ccc(-n2ccn3c(=O)n(Cc4cc(C)ccc4C)nc3c2=O)cc1Cl	9.01%	1.96%	-5.13%
